Laboratory results from PubChem BioAssay (NCATS).
Records with an inconclusive call do not appear. Active and inactive are the calls of the source. Calls follow the shape of the dose curve; as a rule, active = well fitted curve in the direction sought with a large enough effect; inconclusive = small, poorly fitted or top-dose-only effect, or another doubt; inactive = no such curve, though single readings can be large; an effect the other way counts as inactive or inconclusive. Peptide text beside a SMILES is read from it.

Legend:
[1] = Cell Viability - LYMP2-004 (AID 966); also: nearly all actives have a fitted effect of over 65% in size
In short: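 Cells seeded 2500/well, rested 5 hr at 37 C, dosed across a concentration series, incubated 24 hr at 37 C, then CellTiter-Glo added for 30 min at room temperature and luminescence read. Hill fitting gave AC50.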

[2] = Cell Viability - LYMP2-005 (AID 967)
In short: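 LYMP2-005 human lymphoblastoid cells (2500/well) were treated with compounds for 24 h at 37 C. Intracellular ATP was then measured by CellTiter-Glo luminescence after 30 min at room temperature. AC50 values came from Hill-equation fits of qHTS concentration-response data.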

[3] = Cell Viability - LYMP2-009 (AID 968); also: nearly all actives have a fitted effect of over 55% in size
[4] = Cell Viability - LYMP2-011 (AID 969); also: nearly all actives have a fitted effect of over 60% in size
In short: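 2500 cells/well, 5 hr 37 C; compound added, 24 hr 37 C; CellTiter-Glo 30 min RT; luminescence. qHTS concentration-response, Hill-equation AC50. Tetraoctylammonium bromide positive control.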

[5] = Cell Viability - LYMP2-013 (AID 970); also: nearly all actives have a fitted effect of over 55% in size
In short: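 qHTS; 2500 lymphoblastoid cells/well; 5 hr 37 C settle; cpd 24 hr 37 C; CellTiter-Glo, 30 min RT; luminescence. AC50 = Hill fit.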

[6] = Cell Viability - LYMP2-015 (AID 971); also: nearly all actives have a fitted effect of over 55% in size
In short: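 Luminescent ATP read-out (CellTiter-Glo) served as the viability measure after lymphoblastoid cells were exposed to compounds for 24 hours at 37 C. Concentration-response data were fitted with the Hill equation to give AC50.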

[7] = Cell Viability - LYMP2-017 (AID 972); also: nearly all actives have a fitted effect of over 55% in size
In short: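 2500 cells/well, 5 h 37 C; cpd 24 h 37 C in complete medium; CellTiter-Glo, 30 min RT; luminescence (ATP). AC50 via Hill fit, qHTS.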

[8] = Cell Viability - LYMP2-019 (AID 973); also: nearly all actives have a fitted effect of over 55% in size
In short: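 Luminescent ATP read-out (CellTiter-Glo, 30 min room temperature) served as the viability measure after 24 hr treatment of lymphoblastoid cells at 37 C. Concentration-response data were fitted to the Hill equation for AC50.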

[9] = Cell Viability - LYMP2-021 (AID 974)
In short: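 Plate 2500 lymphoblastoid cells per well and incubate 5 hr at 37 C. Add compounds over a concentration range and incubate 24 hr at 37 C. Add CellTiter-Glo, wait 30 min at room temperature, read luminescence.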

[10] = Cell Viability - LYMP2-023 (AID 975); also: nearly all actives have a fitted effect of over 55% in size
In short: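 2500 cells/well, 5 hr 37 C; cpd 24 hr 37 C; CellTiter-Glo, 30 min RT; luminescence. qHTS conc-response, Hill fit -> AC50. Pos ctrl tetraoctylammonium bromide.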

[11] = Cell Viability - LYMP2-025 (AID 976)
In short: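 Seed 2500 LYMP2-025 cells/well; 5 hr at 37 C; add compound; 24 hr at 37 C; add CellTiter-Glo; 30 min RT; read luminescence. AC50 from Hill-modelled concentration-response.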

[12] = Cell Viability - LYMP2-002 (AID 977)
In short: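 Human lymphoblastoid LYMP2-002 cells, 2500 per well, exposed to compounds for 24 h at 37 C in complete medium; viability read as intracellular ATP by CellTiter-Glo luminescence, AC50 from Hill fits.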

[13] = Cell Viability - LYMP2-006 (AID 978); also: nearly all actives have a fitted effect of over 60% in size
In short: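 Potency values are Hill-fit AC50s for decreases in intracellular ATP (CellTiter-Glo luminescence). LYMP2-006 lymphoblastoid cells, 2500 per well, were exposed to compound in complete culture medium for 24 hr at 37 C.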

[14] = Cell Viability - LYMP2-007 (AID 979);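 also: cells exposed to compound for 24 h before reading; nearly all actives have a fitted effect of over 60% in size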
In short: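 Luminescent ATP signal (CellTiter-Glo) serves as the viability read-out after 24 hr compound treatment of lymphoblastoid cells in complete medium at 37 C. Concentration-response data were fitted to the Hill equation to give AC50 values.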

[15] = Cell Viability - LYMP2-008 (AID 980); also: nearly all actives have a fitted effect of over 60% in size
In short: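 qHTS, human lymphoblastoid line, 2500 cells/well; 5 hr preincubation, 24 hr compound, 37 C. CellTiter-Glo ATP luminescence. AC50 via Hill equation. Tetraoctylammonium bromide positive control.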

[16] = Cell Viability - LYMP2-010 (AID 981); also: nearly all actives have a fitted effect of over 55% in size
In short: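 Luminescent ATP signal (CellTiter-Glo) served as the viability read-out. Cells of the human lymphoblastoid line were treated with compound over a concentration range for 24 hours at 37 C, and AC50 values came from Hill-equation modeling.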

[17] = Cell Viability - LYMP2-012 (AID 982)
[18] = Cell Viability - LYMP2-014 (AID 983); also: nearly all actives have a fitted effect of over 50% in size
In short: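 Luminescent ATP signal (CellTiter-Glo, 30 min at room temperature) serves as the viability read-out after 24 hr compound exposure at 37 C. Cells were seeded at 2500 per well and settled 5 hr beforehand.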

[19] = Cell Viability - LYMP2-016 (AID 984); also: nearly all actives have a fitted effect of over 55% in size
In short: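 Cytotoxicity was scored by luminescent ATP content (CellTiter-Glo) after 24 h compound exposure at 37 C of a human lymphoblastoid line at 2500 cells/well. Concentration-response data were fitted to the Hill equation for AC50.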

[20] = Cell Viability - LYMP2-018 (AID 985); also: nearly all actives have a fitted effect of over 50% in size
In short: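 Luminescent ATP signal (CellTiter-Glo, read after 30 min at room temperature) reports viable cells after 24 hr compound treatment at 37 C. Concentration-response data were fitted to the standard Hill equation for AC50.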

Measured: Potency
Potency is read from the fitted curve at half-maximal effect.

CCCCC(CC)COC(=O)C(C#N)=C(c1ccccc1)c1ccccc1 (configuration not stated)
inactive: all assays above

c1ccc2[nH]c(-c3cscn3)nc2c1
inactive: all assays above

Cc1cc(O)c2c(c1)C(=O)c1cc(O)cc(O)c1C2=O
inactive: [1] | [2] | [4] | [6] | [11] | [17]

CN(C)c1ccc2nc3ccc(=[N+](C)C)cc-3sc2c1
active: [1] 5.01 µM | [2] 5.01 µM | [3] 5.01 µM | [4] 6.31 µM | [5] 7.94 µM | [6] 3.98 µM | [7] 6.31 µM | [8] 3.16 µM | [9] 7.94 µM | [10] 3.98 µM | [11] 3.98 µM | [12] 3.16 µM | [13] 5.01 µM | [14] 7.94 µM | [15] 3.16 µM | [16] 6.31 µM | [17] 6.31 µM | [18] 3.98 µM | [19] 3.98 µM | [20] 7.94 µM

COc1c2occc2cc2ccc(=O)oc12
inactive: all assays above

CC(=O)Nc1ccc(O)cc1
inactive: all assays above

COC(=O)[C@H](Cc1ccccc1)NC(=O)[C@@H](N)CC(=O)O (H-Asp-Phe-OMe)
inactive: all assays above

CCc1nc(N)nc(N)c1-c1ccc(Cl)cc1
inactive: [1] | [2] | [5] | [7] | [10] | [11] | [13] | [18] | [19] | [20]
active: [14] 50.1 µM

Cc1ccc(C)c(OCCCC(C)(C)C(=O)O)c1
inactive: all assays above

CS(=O)(=O)OCCCCOS(C)(=O)=O
inactive: all assays above

NS(=O)(=O)c1cc(C(=O)O)c(NCc2ccco2)cc1Cl
inactive: all assays above

CCCc1cc(=O)[nH]c(=S)[nH]1
inactive: all assays above

Nc1ccc(S(N)(=O)=O)cc1
inactive: all assays above
